# About 410 targets per protein were measured; listed, in parts, are those with the strongest signals and a random draw of the rest.
# B1: SP16664B-bot-474-25-474 (Bacteroides ovatus) (protein)
# chain: CEEDIEIGNKIDESSYLASTQLSGLLLDENTNKNSSVIELRNNEYSTNVVFRLSKLPQKGVDVQIAVEESYAAIYNTIHETDFEVFPAANVKIANNGTFVLAPDDKVTPSVKVTLTAFDGMEEDKTYIVPLTVTSSTEGVTFTETSKHMVLLVQDYRNKPNTNKGEDAVQTVLYFEVNDTNPLNALEFLTESGKYFFDHIVLFAANINWDPEKQRVYLANNENVQFLLDNNDKYLQPLRKAGMKIIISILGNHDEAGVAQLSDMGAREFARELAAYCRAYNLDGVAFDDEYSNSPDLSNPWLASPSAYAGSRLMYECKAVMPEKIVSLYNLGNMYSSSLQVIDGIEPGQYCDYAVADYGGAAGPGTGMTLKQCAGMSIELRRGSGNSSESTARSRKEAGYGYYMFFALDPSLYGSQVYRCQSVCKGLYDETLVYPSYYYKKNSTEREAIN
# Key:
# Assay in all cases: glycan array binding signal (z-score within array); higher = stronger binding
# Details in all cases: glycan notation: IUPAC condensed, linker removed
# [1] = target: Fuc(a1-2)Gal(b1-4)GlcNAc(b1-3)[Fuc(a1-3)[Gal(b1-4)]GlcNAc(b1-6)]Gal(b1-4)Glc
# How it was run: (§1)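 The binding signal is a Z-score computed within each array. Data were drawn from 3228 arrays in the Consortium for Functional Glycomics database, restricted to those with a known protein sequence. Scores were averaged over arrays of the same protein sequence at different concentrations or buffers, and over linkers, and negative values can be taken as non-binding.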
# [2] = target: Fuc(a1-2)[Gal(a1-3)]Gal(b1-3)GlcNAc(b1-3)GalNAc
# How it was run: as §1
# [3] = target: Fuc(a1-2)[GalNAc(a1-3)]Gal(b1-3)GalNAc(b1-3)Gal(a1-4)Gal(b1-4)Glc
# How it was run: as §1
# [4] = target: Fuc(a1-2)[GalNAc(a1-3)]Gal(b1-3)GlcNAc(b1-6)GalNAc
# How it was run: as §1
# [5] = target: Fuc(a1-2)[GalNAc(a1-3)]Gal(b1-4)GlcNAc(b1-2)Man(a1-3)[Fuc(a1-2)[GalNAc(a1-3)]Gal(b1-4)GlcNAc(b1-2)Man(a1-6)]Man(b1-4)GlcNAc(b1-4)GlcNAc
# How it was run: as §1
# [6] = target: Fuc(a1-2)[GalNAc(a1-3)]Gal(b1-4)GlcNAc(b1-2)Man(a1-3)[Fuc(a1-2)[GalNAc(a1-3)]Gal(b1-4)GlcNAc(b1-2)Man(a1-6)]Man(b1-4)GlcNAc(b1-4)[Fuc(a1-6)]GlcNAc
# How it was run: as §1
# [7] = target: Fuc(a1-3)[Gal(b1-4)]GlcNAc(b1-2)Man(a1-3)[Fuc(a1-3)[Gal(b1-4)]GlcNAc(b1-2)Man(a1-6)]Man(b1-4)GlcNAc(b1-4)GlcNAc
# How it was run: as §1
# Fuc(a1-4)GlcNAc = target: Fuc(a1-4)GlcNAc
# How it was run: as §1
# Gal(a1-2)Gal = target: Gal(a1-2)Gal
# How it was run: as §1
# Gal(a1-3)Gal = target: Gal(a1-3)Gal
# How it was run: as §1
# [8] = target: Gal(a1-3)Gal(b1-3)GlcNAc(b1-6)GalNAc
# How it was run: as §1
# [9] = target: Gal(a1-3)Gal(b1-4)GlcNAc(b1-2)Man(a1-3)[Gal(a1-3)Gal(b1-4)GlcNAc(b1-2)Man(a1-6)]Man(b1-4)GlcNAc(b1-4)GlcNAc
# How it was run: as §1
# [10] = target: Gal(a1-3)Gal(b1-4)[Fuc(a1-3)]GlcNAc
# How it was run: as §1
# [11] = target: Gal(a1-3)Gal(b1-4)[Fuc(a1-3)]GlcNAc(b1-2)Man(a1-3)[Gal(a1-3)Gal(b1-4)[Fuc(a1-3)]GlcNAc(b1-2)Man(a1-6)]Man(b1-4)GlcNAc(b1-4)GlcNAc
# How it was run: as §1
# Gal(a1-3)GalNAc = target: Gal(a1-3)GalNAc
# How it was run: as §1
# [12] = target: Gal(a1-3)[Gal(a1-4)]Gal(b1-4)GlcNAc
# How it was run: as §1
# [13] = target: Gal(a1-4)Gal(b1-3)GlcNAc(b1-2)Man(a1-3)[Gal(a1-4)Gal(b1-3)GlcNAc(b1-2)Man(a1-6)]Man(b1-4)GlcNAc(b1-4)GlcNAc
# How it was run: as §1
# Gal(b1-3)Gal = target: Gal(b1-3)Gal
# How it was run: as §1
# [14] = target: Gal(b1-3)GalNAc(a1-3)[Fuc(a1-2)]Gal(b1-4)GlcNAc
# How it was run: as §1
# [15] = target: Gal(b1-3)GlcNAc(b1-2)[Gal(b1-3)GlcNAc(b1-6)]Man(a1-6)[Gal(b1-3)GlcNAc(b1-2)Man(a1-3)]Man(b1-4)GlcNAc(b1-4)GlcNAc
# How it was run: as §1
# [16] = target: Gal(b1-3)GlcNAc(b1-3)Gal(b1-4)GlcNAc(b1-2)Man(a1-3)[Gal(b1-3)GlcNAc(b1-3)Gal(b1-4)GlcNAc(b1-2)Man(a1-6)]Man(b1-4)GlcNAc(b1-4)GlcNAc
# How it was run: as §1
# [17] = target: Gal(b1-3)[Fuc(a1-4)]GlcNAc(b1-6)GalNAc
# How it was run: as §1
# [18] = target: Gal(b1-4)GlcNAc(b1-2)Man(a1-3)[Gal(b1-4)GlcNAc(b1-2)Man(a1-6)]Man(b1-4)GlcNAc(b1-4)GlcNAc
# How it was run: as §1
# [19] = target: Gal(b1-4)GlcNAc(b1-2)Man(a1-3)[Gal(b1-4)GlcNAc(b1-2)Man(a1-6)][Gal(b1-4)GlcNAc(b1-4)]Man(b1-4)GlcNAc(b1-4)[Fuc(a1-6)]GlcNAc
# How it was run: as §1
# [20] = target: Gal(b1-4)GlcNAc(b1-2)[Gal(b1-4)GlcNAc(b1-6)]Man(a1-6)[Gal(b1-4)GlcNAc(b1-2)Man(a1-3)]Man(b1-4)GlcNAc(b1-4)[Fuc(a1-6)]GlcNAc
# How it was run: as §1
# [21] = target: Gal(b1-4)GlcNAc(b1-3)Gal(b1-3)GlcNAc
# How it was run: as §1
# [22] = target: Gal(b1-4)GlcNAc(b1-3)Gal(b1-4)GlcNAc(b1-2)Man(a1-3)[Gal(b1-4)GlcNAc(b1-3)Gal(b1-4)GlcNAc(b1-2)Man(a1-6)]Man(b1-4)GlcNAc(b1-4)GlcNAc
# How it was run: as §1
# [23] = target: Gal(b1-4)GlcNAc(b1-3)Gal(b1-4)GlcNAc(b1-3)Gal(b1-4)GlcNAc
# How it was run: as §1
# [24] = target: Gal(b1-4)GlcNAc(b1-3)Gal(b1-4)GlcNAc(b1-3)Gal(b1-4)GlcNAc(b1-2)Man(a1-3)[Gal(b1-4)GlcNAc(b1-3)Gal(b1-4)GlcNAc(b1-3)Gal(b1-4)GlcNAc(b1-2)Man(a1-6)]Man(b1-4)GlcNAc(b1-4)GlcNAc
# How it was run: as §1
# [25] = target: Gal(b1-4)GlcNAc(b1-3)Gal(b1-4)GlcNAc(b1-3)Gal(b1-4)GlcNAc(b1-2)[Gal(b1-4)GlcNAc(b1-3)Gal(b1-4)GlcNAc(b1-3)Gal(b1-4)GlcNAc(b1-6)]Man(a1-6)[Gal(b1-4)GlcNAc(b1-3)Gal(b1-4)GlcNAc(b1-3)Gal(b1-4)GlcNAc(b1-2)Man(a1-3)]Man(b1-4)GlcNAc(b1-4)[Fuc(a1-6)]GlcNAc
# How it was run: as §1
# [26] = target: Gal(b1-4)GlcNAc(b1-3)Gal(b1-4)GlcNAc(b1-3)GalNAc
# How it was run: as §1
# [27] = target: Gal(b1-4)GlcNAc(b1-3)Gal(b1-4)GlcNAc(b1-6)[Gal(b1-3)]GalNAc
# How it was run: as §1
# Gal(b1-6)Gal = target: Gal(b1-6)Gal
# How it was run: as §1
# [28] = target: Gal3S(b1-4)[Fuc(a1-3)]GlcNAc6S
# How it was run: as §1
# Gal3S4S(b1-4)GlcNAc = target: Gal3S4S(b1-4)GlcNAc
# How it was run: as §1
binder,measurement,setting,value
B1,glycan array binding signal (z-score),[1],-0.136
same,glycan array binding signal (z-score),[2],-0.535
same,glycan array binding signal (z-score),[3],-0.296
same,glycan array binding signal (z-score),[4],-0.622
same,glycan array binding signal (z-score),[5],0.635
same,glycan array binding signal (z-score),[6],1.16
same,glycan array binding signal (z-score),[7],2.22
same,glycan array binding signal (z-score),Fuc(a1-4)GlcNAc,2.34
same,glycan array binding signal (z-score),Gal(a1-2)Gal,0.194
same,glycan array binding signal (z-score),Gal(a1-3)Gal,-0.094
same,glycan array binding signal (z-score),[8],0.049
same,glycan array binding signal (z-score),[9],2.23
same,glycan array binding signal (z-score),[10],-0.366
same,glycan array binding signal (z-score),[11],1.65
same,glycan array binding signal (z-score),Gal(a1-3)GalNAc,-0.504
same,glycan array binding signal (z-score),[12],-0.405
same,glycan array binding signal (z-score),[13],1.04
same,glycan array binding signal (z-score),Gal(b1-3)Gal,-0.262
same,glycan array binding signal (z-score),[14],-0.291
same,glycan array binding signal (z-score),[15],0.525
same,glycan array binding signal (z-score),[16],-0.246
same,glycan array binding signal (z-score),[17],0.134
same,glycan array binding signal (z-score),[18],-0.21
same,glycan array binding signal (z-score),[19],-0.39
same,glycan array binding signal (z-score),[20],-0.218
same,glycan array binding signal (z-score),[21],-0.433
same,glycan array binding signal (z-score),[22],1.81
same,glycan array binding signal (z-score),[23],-0.33
same,glycan array binding signal (z-score),[24],1.88
same,glycan array binding signal (z-score),[25],2.21
same,glycan array binding signal (z-score),[26],1.54
same,glycan array binding signal (z-score),[27],0.334
same,glycan array binding signal (z-score),Gal(b1-6)Gal,-0.141
same,glycan array binding signal (z-score),[28],0.545
same,glycan array binding signal (z-score),Gal3S4S(b1-4)GlcNAc,0.303
